TRHR PAM: allosterically enhances the human TRH receptor. 0.66% of 360,000 active. enhancement, % at 2 µM. TRHR cells, fluo-8 calcium fluorescence, EC20 TRH enhancement. AID 493056; in the data active = enhancement above about 30%; note: 0% is about no effect
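Enhancer read-out: after compound pinning and an initial kinetic agonist-mode read, an EC20 of TRH (10 nM final) was injected and fluo-8 calcium signal (Ex 480/Em 530) followed at 1 s/cycle for 100 cycles in TRHR-expressing cells.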
D1 antagonist: blocks dopamine activation of the human D1 receptor | 3.2% of 360,000 active | HEK293 TREx D1 cells, calcium flux, dopamine EC80; stronger effect = lower value | activity change, negative = inhibition, % at 10 µM | P21728; in the data active = activity change below about -30%; note: % is set by controls: 0 for no effect and ±100 for the full control effect
Target sequence (P21728 whole entry, looked up): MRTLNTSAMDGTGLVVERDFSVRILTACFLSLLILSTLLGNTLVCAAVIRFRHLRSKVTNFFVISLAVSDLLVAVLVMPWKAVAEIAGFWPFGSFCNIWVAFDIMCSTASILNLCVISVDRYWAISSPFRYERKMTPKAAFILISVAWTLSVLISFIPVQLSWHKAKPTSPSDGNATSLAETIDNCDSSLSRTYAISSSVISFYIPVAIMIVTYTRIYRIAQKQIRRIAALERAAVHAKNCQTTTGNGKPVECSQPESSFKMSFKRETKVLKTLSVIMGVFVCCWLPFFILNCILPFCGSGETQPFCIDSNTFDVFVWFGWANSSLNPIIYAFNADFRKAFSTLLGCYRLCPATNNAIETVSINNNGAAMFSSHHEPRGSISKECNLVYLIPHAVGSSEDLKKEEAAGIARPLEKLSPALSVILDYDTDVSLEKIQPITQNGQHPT
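Calcium flux readout: force-coupled, inducible Hek293 Trex D1 line, cells induced overnight at 30 C with tetracycline, dye-loaded 30–90 min at RT. Antagonism scored against EC80 dopamine challenge given 180 s after compound.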
TRHR ag: agonists of human TRH receptor; P34981; TRHR cells, calcium flux fluo-8, FDSS agonist mode; activation, % at 2 µM; 0.18% of 360,000 active; note: 0% is about no effect
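TRHR-expressing cells, plated overnight in medium with 10% serum, were loaded with fluo-8 calcium dye at room temperature. After a 10 s baseline, library compound was pin-added and calcium release was recorded kinetically (ex 480/em 530) as agonist response.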
D1 PAM: enhances dopamine response at the human D1 receptor | P21728 | HEK293 TREx D1 cells, calcium flux, dopamine EC20 potentiation | potentiation, % at 10 µM | AID 504651 | 0.036% of 360,000 active; in the data active = potentiation above about 30%; note: 0% is about no effect
D1 agonist: activates the human D1 dopamine receptor. P21728. HEK293 T-REx D1 cells, calcium flux, agonist mode. activation, % at 2 µM. 1% of 360,000 active. AID 504660; note: 0% is about no effect
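Tetracycline-induced HEK293 TREx D1 cells, force-coupled to calcium signalling, were dye-loaded with a no-wash calcium kit. Compound was pin-added after a 10 s baseline. Fluorescence was read kinetically at 1 cycle/s for 180 s, with calcium rises flagged as agonism.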
Epigenetic reg: derepresses silenced GFP reporter in murine cells | Potency, µM (series often up to 53.9 µM), inactives show at the highest dose GFP activation, hits mostly activators | 0.2% of 280,000 active | murine LDR cells, GFP reporter derepression, 30 h; active = well fitted activation curve with a large enough effect; note: potency is the fitted concentration of half-maximal effect; % of control where 0% means no effect; nearly all actives have a fitted effect of over 60% in size
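Murine LDR cells bearing a silenced CMV-driven GFP reporter were exposed to compound for 30 h at 37 C. After PBS washes, GFP-positive cells (20-120 um objects) counted by laser-scanning microplate cytometry.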
* hit, by the source's call; . = not tested or not shown; ! = not confirmed by another sample; [ ] = dose if it differs, or a comment. Shown are actives, neighbours in structure and some others; about 4.6% of the full set was active somewhere. Cut-off read from the data, not from the text of the source, unless noted: active = activation above about 30%; inactive = the rest.

SMILES | TRHR PAM | D1 antagonist | TRHR ag | D1 PAM | D1 agonist | Epigenetic reg
CC(C)C(=O)NC(C)C(c1cccs1)N1CCN(c2ccccc2)CC1 (centres undefined) | 7 | 22 | 0 | -5 | -1 | -1%
S=C(NCc1ccccc1)NCc1ccccc1 | 4 | -52* | -1 | 2 | 17 | 1%
Fc1ccc(N2CCN(c3nnnn3-c3ccccc3)CC2)cc1 | 2 | -40* | 0 | 3 | 0 | -1%
Cc1ccc(CN2CCC(CNC(=O)c3ccc(NC(=O)C4=CSCCO4)cc3)CC2)cc1 | 4 | -30* | 0 | -6 | 11 | .
Cn1c(SCc2ccc(F)cc2)nc2ccc(C(=O)NCc3ccc(Cl)cc3)cc21 | 1 | -6 | 0 | -5 | 11 | 1%
CCOC(=O)CCn1c(=O)c2cccn2c2cccnc21 | 9 | 3 | 0 | -3 | 3 | 1%
Cc1ccc(N2CCN(C(=O)Nc3cn(CC(C)C)c(=O)c4ccccc34)CC2)c(C)c1 | -15 | -5 | 0 | -4 | 1 | 2%
CCCOCc1cc(CN2CCN(c3ccccc3OC)CC2)c(O)c2ncccc12 | 3 | -4 | -2 | -2 | -2 | 3.5µM*
O=C(CCCN1C(=O)NC2(CCCC2)C1=O)Nc1ccc(F)cc1 | -3 | -38* | 0 | -7 | 0 | .
C#CCCCO/N=C1/C[C@@H](O)[C@@H](O)[C@@H]2[C@@H]3C(=O)N(CC)C(=O)[C@H]3CC[C@@H]12 | . | . | . | . | . | 1%[10.1 µM]
COc1ccc(OCC(O)CNC(C)c2ccccc2)cc1 (centres undefined) | 7 | -4 | 2 | 1 | 18 | .
CC(C)CN1C(=O)c2ccccc2C1(O)Cc1ccccc1 (centres undefined) | 1 | -37* | -1 | -1 | 5 | 5%
CCN1CCN(c2ccc(NC(=O)c3cccc(F)c3)cc2Cl)CC1 | 2 | -36* | 1 | -6 | 7 | 0%
Cc1cccc(-n2nc3c(c2NC(=O)c2ccco2)CS(=O)(=O)C3)c1C | 13 | -41* | 2 | -15 | 5 | 0%
Oc1ccc(Br)cc1C1C=C(c2ccc3c(c2)OCO3)NC(c2c(F)cccc2Cl)N1 (centres undefined) | -2 | -56* | 1 | -4 | 19 | .
O=C(CCN1C(=O)c2ccccc2Sc2ncccc21)Nc1ccc(F)cc1 | 7 | 18 | 0 | 3 | 2 | 3%
Cc1ccc(CCNC(=O)c2ccc(CSCc3ccc(C)cc3)o2)cc1 | -3 | -5 | 3 | -2 | 31* | 1%
COc1ccc(NC(=O)C(OC(=O)CNC(=O)c2ccccc2)c2ccccc2)cc1F (centres undefined) | 2 | -6 | 1 | 5 | 0 | .
COC(=O)C1=C(C)N(Cc2ccccc2)[C@]23O[C@](C(=O)OC)(C(=O)N2C1c1ccccc1)C(C(=O)OC)C3C(=O)OC (some centres undefined) | . | . | . | . | . | 0%[10.1 µM]
N#Cc1cc(-c2ccccc2)oc1NC(=O)c1ccco1 | 4 | -3 | 0 | -1 | 0 | 0%
COc1ccc(NC(=O)CO/N=C2/CCCc3nonc32)c(OC)c1 | 1 | -32* | -1 | -2 | 6 | 0%
COc1ccc(C(=O)NCc2cc(C)nc3ccccc23)cc1OC | 2 | -8 | 0 | 5 | 7 | -2%
O=C(c1cc2c(=O)n3ccccc3nc2s1)N1CCN(Cc2ccccc2)CC1 | 4 | -6 | 0 | 1 | 4 | .
CC[C@@H](C)CN1C(=O)N[C@@H](CCc2ccccc2)C(C(C)=O)=C1C | -2 | 15 | -1 | 0 | 1 | 2%
Cc1ccc(C(=O)Nc2cccc(O)c2)cc1S(=O)(=O)N1CCCCCC1 | -7 | -33*! | 0 | -3 | 1 | -1%
CCOc1cc(CNC(=O)CCCn2c(=O)c3cccn3c3cccnc32)cc(OCC)c1OCC | -3 | -33*! | 1 | -5 | 0 | -3%
COc1ccc2c(c1)O[C@@H](c1ccc3c(c1)OCO3)[C@H](OC(=O)Nc1ccc(OC(F)F)cc1)C2=O | . | . | . | . | . | -1%

Screening data deposited in PubChem BioAssay by National Center for Advancing Translational Sciences (NCATS).
